Source: the supplement of paper PMC6555819

How the values were obtained:
Test in all cases: PBM binding z-score (relative to random genomic background probes); higher = stronger binding; sequences stand for … in GC…GCGATTGACAGCGTAGAATGAAGG
[1] = system: RARb homodimer (NR concentration 270 nM)
Summary of the method: (§1)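 Antibodies against each partner of ligand-free nuclear receptor dimers (one per run) detected binding on custom Agilent 4×180K protein-binding microarrays after 1 h incubation. The double-stranded probes had 34-nt variable regions carrying direct-repeat seeds, single-nucleotide variants, half-site ablations and random human genomic background sequences. Binding z-scores, from regression-normalized fluorescence, use the random background probes as reference.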

[2] = system: RARg:RXRa (NR concentration 270 nM, RXRa partner concentration 90 nM)
Summary of the method: as §1

[3] = system: RARg homodimer (NR concentration 270 nM)
Summary of the method: as §1

[4] = system: RXRa DBDmut IVT, anti-RXR (DBD mutation: RXRa K156A/R161A, NR concentration 90 nM)
Summary of the method: as §1

[5] = system: RXRa homodimer (NR concentration 180 nM)
Summary of the method: as §1

[6] = system: THRa:RXRa (NR concentration 90 nM, RXRa partner concentration 90 nM)
Summary of the method: as §1

[7] = system: THRa homodimer (NR concentration 90 nM)
Summary of the method: as §1

[8] = system: VDR homodimer (NR concentration 270 nM)
Summary of the method: as §1

Sequence	PBM binding z-score [1]	PBM binding z-score [2]	PBM binding z-score [3]	PBM binding z-score [4]	PBM binding z-score [5]	PBM binding z-score [6]	PBM binding z-score [7]	PBM binding z-score [8]
ATCGAAAGGTCGAGGTGTGTATAGAGAAAGGGAA	2.82	4.23	4.18	0.84	4.06	2.05	0.277	0.444
CAAACTAGGTCACGAAACGTCAAAGTCGAATGAC	3.21	4.59	5.27	1.07	3.8	3.28	1.52	0.534
CCAGACAGGTGAAAGGTAACGCAGTCTGGTACGC	1.03	1.46	0.723	-0.16	2.42	1.08	-0.07	-0.146
GCTGCTAGGTCAGGGTGGTCAGCTAACGGGTACG	3.07	2.91	3.73	0.223	1.41	2.12	0.797	0.245
AGTCAAAGTTCATCTAGTTAACGTAAGATATGCT	3.73	5.37	5.78	4.8	4.19	2.13	-0.607	5.21
TCTGATAGGTCAGTTGGTCAGCTAACGAGCTGCC	2.94	3.32	4	1.1	2.15	0.722	-0.367	-0.342
CGAAGTAGGTCATTGACAGGACAGTGAATAGTAA	2.74	4.83	4.36	2.27	2.94	2.64	0.373	1.07
TGTCAAAGTTCAACGGTAACGTAAGTATCCACAC	3.79	5.69	6.35	4.26	5.2	1.98	-0.415	3.5
AGAATGAGGTTATGAAGATCAGGGAATTGCGGTC	1.07	1.45	1.06	1.05	2.45	2.35	0.96	0.716
TCTTGTAGATCATCAGGAGGTTAAGAAAGATCGA	0.484	0.857	0.389	0.372	1.01	0.897	-0.482	-0.126
CGTCCAACGTCATAGGAGGTCAGTGAAGACAGAT	2.87	1.79	2.24	0.609	1.59	3.15	0.654	1.02
GCGGCTGGGGCAAAGCAGGTTACCATAAGGTTGG	1.19	0.368	0.921	-0.596	0.116	3.18	0.108	-0.402
CCAACTAGGTCACAGAGGTCAAAGTCCGTGCGTA	5.91	7.44	8.06	3.39	7.77	4.66	3.24	6.85
ATCCCTAGGTAAAGATAGTTCAGTGAATGCAAAT	1.19	0.428	0.526	0.103	0.295	0.844	0.169	0.524
GCTAGCAGGCGATTTGGGTCACTCAATGACGGGC	1.23	0.467	0.586	-0.454	0.643	1.91	0.374	-0.295
AGAATGAGGTTATACGTAGATCACGGAAGAAAGT	0.646	1.96	1.21	2	2.38	2.11	0.348	0.934
GCGACTGGGGGAAAGCAGGTTACCATAAGGTTGG	0.976	0.585	0.39	0.147	0.696	2.25	0.613	0.229
CCTGCTGGGCCAAGGTCATTGATCAGTCAAAGCA	3.19	3.79	2.93	1.26	3.54	3.49	2.22	2.48
AGTCAAAGCTCAGGACGAGGTAACGTAAAGCACG	-0.228	0.0301	0.2	-0.664	-0.013	1.86	1.21	-0.138

Sequence	PBM binding z-score [1]	PBM binding z-score [2]	PBM binding z-score [3]	PBM binding z-score [4]	PBM binding z-score [5]	PBM binding z-score [6]	PBM binding z-score [7]	PBM binding z-score [8]
TAATATAGGTAATACAGGTGAAAGTCGGCATCTA	0.493	0.614	0.786	0.247	0.906	0.893	0.26	0.35
TCTGCTAGGTCAACGGTGGTCAGCTAATCTGCTA	3.48	4.11	4.99	1.01	2.54	3.46	0.796	-0.606
GCATATAGGTAATACTAGGTGAAAGTCCGATTGT	0.423	0.466	0.359	0.563	0.745	3.45	0.246	0.235
CCAGACAGGTGGAAGGTAACTCAGTCTGGTACGC	0.0116	-0.129	-0.15	-0.527	0.236	-0.18	-0.144	-0.0329
GCTAGTTGGTCAGTAAGAGGTCACACACCGGTCG	4.7	4.94	3.87	0.674	4.5	3.58	2.63	3.38
CCGACTGGGGCAGAAAGGTTACCATACCATCCGG	1.96	1.73	1.25	-0.648	1.61	0.85	-0.396	-0.314
TTACCAAGGAGAGCTGAGGTCGTTGATCCAACTC	0.714	0.0578	-0.138	-0.0158	0.657	2.56	1.2	2.11
TCATACAGGTAAATGCTAGGTGAAAGTCCGATCT	0.654	0.462	0.278	1.48	0.593	1.47	0.878	0.146
TTACCAACGTGAAAGGTCGTTGATGCACGCCTTG	1.63	1.54	0.872	0.467	2.73	1.35	-0.282	1.13
GCTGCTAGGTCAACTGATGTTCAGCTAAAGCTCG	3.45	4.37	5.51	1.81	2.95	2.89	1.02	0.0528
TCTGTTAGTTGAAGGGCAACCGACGAGTCCGTTT	1.22	0.835	0.708	1.1	0.588	0.412	0.0955	1.67
CCTAGCAGGCCAGGGTCACTCGAGCATTTCGCTT	2.57	3.06	2.18	0.188	3.57	2.83	0.909	1.33
CCTAGTTGGTCATGAGGTCACACACCGGATATGA	4.66	5.3	4.46	2	5.17	4.72	5.35	4.1
CCTATTAGTTGACCCTAAGGGCAACCGAAGCTCG	3.48	4.12	2.5	0.762	5.73	4.02	3.25	1.72
ACTAGCAGGCCAATTTTGGGTCACTCAAACAAAG	2.11	1.59	1.25	-0.264	0.898	2.34	1.24	-0.032
CGAACTAGGCCATTGACAGGACAGTGAATAGTAA	0.319	0.281	0.586	0.349	0.0322	0.198	-0.102	-0.193
CGTGCTAGGTCAATGGTCAGCTAAAGCAGCTCGC	2.95	3.8	4.95	1.67	2.31	2.23	0.655	0.301
ATCTGTAGGTAACCAAGTTCAGTGAATGCCGAAC	1.32	0.689	0.722	0.655	0.689	1.26	0.246	2.56
AGAATGAGGTTAAGATCAAGGAAACAGAATACAT	0.789	2.02	1.57	1.13	2.68	2.39	0.555	0.551

Sequence	PBM binding z-score [1]	PBM binding z-score [2]	PBM binding z-score [3]	PBM binding z-score [4]	PBM binding z-score [5]	PBM binding z-score [6]	PBM binding z-score [7]	PBM binding z-score [8]
AGAATGAGGTGACCAAAGATCAGGGAAACGCTTG	0.672	1.06	1.01	-0.266	1.51	2.53	0.878	-0.347
ATCTCTAGGTAACAAGTTCAGGGAAAGAGAGGAC	1.98	1.77	1.62	1.06	1.23	1.85	1.01	2.78
ATGTCTAGGTAAAAGTTCAGTGAATCCCGAGGAT	2.32	1.91	1.91	0.508	1.57	1.11	0.0268	0.949
GCTTATGGGTCAAAGGTTATAGCATGAATAGAAT	3.09	6.53	4.48	2.11	9.21	3.41	-0.168	1.13
ATCTCTAGGTAACAAGTCCAGTGAAAGAGAGGAC	0.709	0.499	0.722	0.0341	0.552	0.997	0.64	0.635
TCGAGTAGGTTACCAATGGGGGATTCAGCTTTCT	0.472	1.09	0.478	0.789	0.767	0.805	0.162	-0.0448
TCGAGTAGGTTAATCGGGGCATTCAGCCAACATA	0.592	0.49	0.334	0.443	0.518	1.99	-0.373	0.184
CGTCAAGGTTCAACTAAGGTAACGTAAAGCACGC	2.36	3.57	2.98	4.42	3.53	5.38	1.72	3.36
CCTATTAGTTGACCATAAGGGCACCCGAAGCTCG	1.86	1.16	1.04	0.326	0.908	2.02	1.61	1.39
GATACAGGGTCATGGCCAGAGTACGCGTATTGAT	3.44	5.62	5.09	2.44	6.72	3.78	0.968	2.77
TCATATAGGTAAAAGGTGATAGTCGGTGTGGTAA	1.15	0.851	0.577	1.76	1.86	0.901	0.434	0.283
TATACAGGGTCAAACGCCAGAGTACGAATGTCGA	3.44	5.93	5.27	3.62	6.88	3.56	0.861	4.28
ACAGGCAGGTGATGAAGGTAACTCAGGCTATCAT	0.415	-0.159	0.118	-0.414	0.0459	0.973	0.276	-0.29
ATCGATAGGTCGAAGGTGAGTATACCCACCCGAA	0.922	2.06	1.56	-0.262	2.36	0.837	-0.266	-0.3
CCAGCTAGGTCATGGTCAGCTAATCTACAGTATG	3.2	3.81	4.16	1.61	2.86	2.8	1.25	0.247
ATACCAAGGTGAACGTGAGGTCGTTGATACTAAC	2.68	3.63	1.98	1.19	2.68	4.11	3.14	3.61
TCATATAGGTACTACAGGTGAAAGTCGGCATCTA	0.25	0.654	0.428	1.33	0.935	0.692	-0.00751	0.023
ACTTATGGGTCAACGAGGTTATAGCACGCGTATA	3.67	5.04	5.1	1.92	5.18	3.79	1.03	2.82
CAGACTGGGGCAAGGTTACCATAACGCACAGCCA	1.35	1.16	1.52	-0.141	1.34	1.41	0.328	0.0721
